# S2 tox: reduces viability in counter-screen for ATXN expression inhibitors | 400,000 tested, 0.49% active | S2 cells (HEK-293 line with an ATXN2-luciferase reporter) viability, CellTiter-Fluor protease fluorescence, 24 h | Potency, µM (top dose mostly 56.7 µM), hits mostly cytotoxic | AID 651635; also: nearly all actives have a fitted effect of over 40% in size
# DT40 TDP1 no CPT: qHTS for Inhibitors of human tyrosyl-DNA phosphodiesterase 1 (TDP1): qHTS in cells in absence of CPT. DT40 Tdp1-/- hTDP1 cells, no CPT, ATP luminescence, 48 h. Potency, µM (highest dose often 46.2 µM), without a hit: at the top dose activity change, negative = growth inhibition, actives largely listed as inhibitors. 420,000 tested, 15% active. AID 686978, 2013; also: % is scaled to controls: 0 for no effect and ±100 for the full control effect; nearly all actives have a fitted effect of over 55% in size
#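 Luminescent ATP content (CellTiter-Glo) served as the growth readout. Knockout chicken DT40 cells expressing human TDP1 were exposed to compounds without camptothecin for a minimum 48 hr at 37 °C.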
# DT40 TDP1 CPT: DT40-hTDP1 cell growth loss with CPT; chicken DT40 Tdp1-/-;hTDP1 cells + 20 nM CPT, ATP luminescence, 48 h; Potency, µM (highest dose often 46.2 µM), for the others: at the highest dose activity change, negative = growth inhibition, hits mostly inhibitors; 420,000 tested, 12% active; AID 686979; also: % is scaled to controls: 0 for no effect and ±100 for the full control effect; nearly all actives have a fitted effect of over 55% in size
#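 Chicken DT40 Tdp1-/- cells complemented with human TDP1, 400 cells/well, exposed to compounds plus 20 nM camptothecin for at least 48 h at 37 C; viability read as ATP content by CellTiter-Glo luminescence.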
# ATXN2 expr inh: inhibitors of ATXN2 expression; 360,000 tested, 0.72% active; Potency, µM (titrated, usually from 57 µM), without a hit: top-dose activity change, negative = inhibition, hits mostly inhibitors; HEK-293 ATXN2-luciferase reporter, luminescence, 24 h; also: % is scaled to controls: 0 for no effect and ±100 for the full control effect; nearly all actives have a fitted effect of over 55% in size
#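 qHTS (up to 57 uM final) was run with 24 h compound exposure of reporter cells at 37 °C. Each well was multiplexed: SteadyGlo luminescence measured ATXN2-luciferase expression after a fluorogenic Gly-Phe-AFC viability readout (25 uM final).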
# HepG2 viability: HepG2 cytotoxicity, counter-screen for TGF-b inhibitors. HepG2 CAGA-GFP viability, ATP luminescence, 18 h. Potency, µM (doses to about 46.1 µM), without a hit: top-dose activity change, negative = cytotoxicity, hits mostly cytotoxic. 410,000 tested, 0.76% active. AID 588856
#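 CellTiter-Glo luminescence gave cytotoxicity after 18 hours at 37 degrees C. The cells were HepG2 CAGA-GFP in 1% FBS DMEM, stimulated with 500 pg/mL TGF-beta after compound addition. %Activity was normalised to no-cell wells (complete cell-killing) and DMSO (no toxicity), and curves were fitted and classified.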
# TGFb SMAD3 inh: TGF-b pathway inhibition. HepG2 CAGA-GFP TGF-b/SMAD3 reporter, GFP fluorescence, 18 h; TGF-beta stimulated, 500 pg/mL final. AID 588855. Potency, µM (doses to about 46.1 µM), for the others: at the highest dose activity, negative = inhibition, hits mostly inhibitors. 410,000 tested, 1.2% active; also: % is scaled to controls: 0 for no effect and ±100 for the full control effect; nearly all actives have a fitted effect of over 65% in size
#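 TGF-beta reporter screen: HEPG2 CAGA-GFP, 1% FBS, 500 pg/mL TGF-beta final, 18 h; per-cell GFP summed per well; curves fitted and categorized by class.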
# Starred values were filed as active, the others as inactive; i = inactive; ? = inconclusive; . = no result given. Most compounds without a hit are left out; they make up all but 17% or so of the library. Calls follow the shape of the dose curve; as a rule, active = well fitted curve in the direction sought with a large enough effect; inconclusive = small, poorly fitted or top-dose-only effect, or another doubt; inactive = no such curve, though single readings can be large; an effect the other way counts as inactive or inconclusive. Potency is read from the fitted curve at half-maximal effect.
SMILES,S2 tox,DT40 TDP1 no CPT,DT40 TDP1 CPT,ATXN2 expr inh,HepG2 viability,TGFb SMAD3 inh
CN(C)S(=O)(=O)N1CCCC(C(=O)c2ccc(C(F)(F)F)cc2)C1 (stereo unspecified),i,?,-20%,-10%,-13%,0%
CCSc1nnc(CNC(=O)C23CC4CC(CC(C4)C2)C3)n1Cc1ccccc1,i,?,?,0%,-10%,-38%
O=C(c1cc(-c2ccc(Cl)cc2)n[nH]1)N1CCN(C(=O)c2ccco2)CC1,i,-12%,-27%,-5%,1%,-9%
COc1ccc(CN(C)C(=O)c2[nH]c(C)c(C(C)=O)c2C)cc1F,i,15µM*,?,0%,5%,9%
CN(NC(=O)/C=C/C(=O)O)c1ncc(C(F)(F)F)cc1Cl,i,-8%,-13%,-5%,1%,14%
O=C(NCCC1CCCCN1S(=O)(=O)c1ccc(F)cc1)C(=O)NCc1cccnc1 (stereo unspecified),i,-13%,-14%,-4%,-9%,-2%
COc1ccc2[nH]cc(CCNc3ccnc(-c4ccc(C(=O)N(C)C)cc4)n3)c2c1,.,12µM*,12µM*,.,.,.
COc1ccc(C(=O)N[C@H](C(=O)OCCCOC(=O)[C@@H](NC(=O)c2ccc(OC)cc2)C(C)C)C(C)C)cc1,?,?,23µM*,-17%,-53%,?
COc1ccc(-n2c(COc3ccc(C)cc3)nnc2SCc2ccc(C#N)cc2)cc1,i,?,?,-13%,7%,-26%
Cc1cc(-n2c(=O)[nH]c(=O)n(C)c2=O)ccc1Oc1ccc(S(=O)(=O)C(F)(F)F)cc1,i,17µM*,?,.,.,.
CC(=O)Nc1ccc(NC(=O)c2c(C)nn(Cc3ccccc3Cl)c2C)cc1,i,-2%,6%,3%,10%,1%
COc1cccc(-c2cc(C(=O)Nc3c(C)nn(Cc4ccccc4Cl)c3C)no2)c1,?,13µM*,9.2µM*,-23%,-26%,?
CC1CCCC(NC(=O)c2cccc(S(=O)(=O)N3CCCCC3)c2)C1C (stereo unspecified),i,?,21µM*,-3%,-18%,4%
CCOC(=O)N1CCN(C(=O)COc2cccc3c2CCN(Cc2ccccc2C)C3=O)CC1,i,?,?,-14%,-21%,-2%
Cc1cc(N2CCN(C(=O)c3ccco3)CC2)n2nc(-c3cccc(F)c3)cc2n1,i,?,?,?,0%,11%
O=C(CSc1nnc(SCC(=O)c2ccco2)s1)c1ccco1,i,10µM*,23µM*,11%,9%,2%
COC(=O)N/N=C/c1cn(CCOc2ccccc2OC)c2ccccc12,i,-14%,-17%,-2%,-21%,0%
C[C@H](NC(=O)c1nc[nH]c1C(=O)N[C@@H](C)C(=O)OCc1ccccc1)C(=O)OCc1ccccc1,i,-8%,-4%,-8%,-15%,?
Cc1ccc(Cn2cccc(NC(=O)NC3CCCCC3)c2=O)cc1,?,0%,-15%,-11%,-21%,-1%
CC(=O)c1ccc(NC(=O)c2cnn3c(C(F)F)cc(C4CC4)nc23)cc1,i,-7%,-3%,1%,1%,0%
COc1ccc(NS(=O)CCCc2ccccc2)cc1 (stereo unspecified),?,-1%,-23%,-4%,-3%,-2%
COc1ccc(CN2CCc3c(c(=O)n4ncc(C(=O)N5CCN(c6ccccc6F)CC5)c4n3C)C2)cc1,i,8.2µM*,18µM*,-15%,-20%,?
CN(c1cccc(F)c1)c1cc2c(c3c1ccn3C)C1CCC2O1 (stereo unspecified),?,16µM*,16µM*,-25%,-18%,?
CCN(Cc1ccccc1)C(=O)c1cc(S(=O)(=O)N2CCOCC2)ccc1N1CCCC1,i,16µM*,?,-2%,-21%,4%
COc1ccc(OC)c(NS(=O)(=O)c2cccc3cccnc23)c1,i,-29%,-5%,1%,-3%,9%
SMILES,S2 tox,DT40 TDP1 no CPT,DT40 TDP1 CPT,ATXN2 expr inh,HepG2 viability,TGFb SMAD3 inh
CC1Cc2cc(S(=O)(=O)N(C)c3ccc(Br)cc3)ccc2N1C(=O)C1CC1 (stereo unspecified),i,23µM*,23µM*,0%,-26%,-30%
Cc1cc(Cl)ccc1NS(=O)(=O)c1ccc2c(c1)CC(C)N2C(=O)C1CCC1 (stereo unspecified),i,16µM*,18µM*,-28%,-22%,11µM*
Cc1ccc(CC(=O)Nc2ccccc2N2CCOCC2)cc1C,i,?,16µM*,7%,-12%,?
Nc1ncnc2c1ncn2C1OCC(O)C1O (stereo unspecified),i,13µM*,18µM*,12%,-9%,-23%
CCOc1ccccc1NC(=O)c1c(NCc2ccc(OC)c(OC)c2OC)sc2c1CCC(C)C2 (stereo unspecified),?,18µM*,?,-34%,-10%,-22%
O=C(C1=C[C@H](C2CCCCC2)C[C@H](OCc2ccc(CO)cc2)O1)N1CCN(Cc2ccccc2)CC1,?,18µM*,18µM*,?,-5%,?
CCc1nc2c(OCc3cccc(Cl)c3)cccn2c1N(C)C(C)=O,i,?,?,-4%,8%,3%
CCOC(=O)c1c(C)[nH]c(C)c1S(=O)(=O)N(C)CC(=O)N1CCN(c2ccc(Cl)cc2)CC1,i,?,15µM*,-14%,-2%,?
CCOC(=O)c1sc(NC(=O)CN2C(=O)NC3(CC(C)CC(C)(C)C3)C2=O)c(C(=O)OCC)c1C (stereo unspecified),i,10µM*,9.2µM*,7%,-11%,1%
COc1cccc(CNC(=O)CCn2c(=O)c3cccn3c3ccc(F)cc32)c1OC,.,23µM*,?,.,-16%,-1%
Nc1ccc(NC(=O)c2ccccc2)c2c1C(=O)c1ccccc1C2=O,i,16µM*,13µM*,3%,-5%,10%
Cc1ccc(C)c(NC(=O)CN2CCCN(Cc3cccc(Cl)c3)S2(=O)=O)c1,.,?,?,.,-17%,0%
CCN(CC)S(=O)(=O)c1ccc2c(c1)N(CC(=O)NCC1CCCO1)C(=O)CO2 (stereo unspecified),i,23%,-6%,5%,1%,0%
CN(c1ccccc1)S(=O)(=O)c1cccc(NC(=O)c2ccc(=O)[nH]c2)c1,i,?,?,0%,-8%,2%
CCCCCCCCCCCCCC(=O)OC(C)C,i,-3%,3%,15%,.,.
